# Inconclusive results are not listed. Where a call stands in place of a potency, no number is given. Values without a mark were called inactive. The source made the active and inactive calls. Calls come from the whole dose curve; as a rule, active = well fitted curve in the direction sought with a large enough effect; inconclusive = small, poorly fitted or top-dose-only effect, or another doubt; inactive = no such curve, though single readings can be large; an effect the other way counts as inactive or inconclusive.
# Columns and labels:
# [1] = P-glycoprotein substrates identified in KB-3-1 adenocarcinoma cell line, qHTS therapeutic library screen (AID 1346986); conditions: KB-3-1 parental cells viability, CellTiter-Glo, 72 h; series mostly up to 44.5 µM; note: nearly all actives have a fitted effect of over 60% in size
# Summary of the method: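 Using luminescence to quantify ATP, parental and P-gp-overexpressing KB cells were compared after 72 h compound titration. KB-8-5-11 was also run with the P-gp inhibitor tariquidar.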
# [2] = P-glycoprotein substrates identified in KB-8-5-11 adenocarcinoma cell line, qHTS therapeutic library screen (AID 1346987); conditions: KB-8-5-11 (P-gp overexpressing) viability, CellTiter-Glo, 72 h; series mostly up to 44.5 µM; note: nearly all actives have a fitted effect of over 65% in size
# Summary of the method: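 Human cervical adenocarcinoma KB-8-5-11 cells, selected in colchicine to over-express P-gp and assayed without it, were exposed for 72 h to titrated compounds. An ATP-based luminescent viability signal gave AC50.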
# [3] = system: Zika virus NS2B-NS3 protease (unlinked complex); assay: Primary screen GU Rhodamine qHTS for Zika virus inhibitors: Unlinked NS2B-NS3 protease assay (AID 1347159); conditions: Recombinant ZIKV NS2B-NS3 protease, Rhodamine110 substrate fluorescence; series mostly up to 107 µM; note: nearly all actives have a fitted effect of over 60% in size; note: potency is the fitted concentration of half-maximal effect
# Summary of the method: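 Unlinked NS2B/NS3, 25 nM; Rhod110 peptide, 1.5 microM; compounds, up to 114 microM. Reaction run 15 min at RT in 10 mM Tris-HCl pH 8.0, 0.01% Tween 20; kinetic fluorescence change fitted with a 4-parameter Hill model.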
# [4] = system: Zika virus NS2B-NS3 protease (linked construct); assay: Primary screen NINDS Rhodamine qHTS for Zika virus inhibitors (AID 1347160); conditions: purified NS2B-NS3 protease, Rhodamine110 substrate fluorescence; series mostly up to 33.1 µM; note: nearly all actives have a fitted effect of over 55% in size; note: potency is the fitted concentration of half-maximal effect
# Summary of the method: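 Single-chain NS2B-NS3 protease, 25 nM, pH 8.0; compounds preincubated 15 min. Activity: Rhodamine110 release from 1.5 microM substrate over 15 min, room temperature, data fitted to 4-parameter Hill.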
Molecule,Potency [1],Potency [2],Potency [3],Potency [4],outcome [1],outcome [2],"activity change, negative = inhibition [3]","activity change, negative = cytotoxicity [2]"
CC(C)C1(O)NC(=O)C(CC2(O)c3ccccc3N3C(=O)C(C)(C)NC32)n2c1nc1ccccc1c2=O (configuration not stated),inactive,inactive,inactive,inactive,,,,
COc1cc2c(cc1O)CC(O)(CO)C(CO)C2c1ccc(OC2OC(CO)C(O)C(O)C2O)c(OC)c1 (configuration not stated),inactive,inactive,inactive,inactive,,,,
C=C1CCc2occ(C)c2[C@H]2[C@H]1[C@@]13O[C@@]1(C[C@@H](C)[C@H]3OC(C)=O)[C@H]1O[C@@]21C,inactive,inactive,inactive,inactive,,,,
COC(=O)C1=CO[C@@H](O[C@@H]2O[C@H](CO)[C@@H](O)[C@H](O)[C@H]2O)/C(=C\CO)[C@@H]1CC(=O)OCCc1ccc(O)cc1,inactive,inactive,inactive,inactive,,,,
CC1(C)CC[C@]2(C(=O)O[C@@H]3O[C@H](CO[C@@H]4O[C@H](CO[C@@H]5O[C@H](CO)[C@H](O)[C@H](O)[C@H]5O)[C@@H](O)[C@H](O)[C@H]4O)[C@@H](O)[C@H](O[C@@H]4O[C@H](CO)[C@@H](O)[C@H](O)[C@H]4O)[C@H]3O)[C@H](O)C[C@]3(C)C(=CCC4[C@@]5(C)CC[C@H](O[C@@H]6OC[C@@H](O)[C@H](O)[C@H]6O)[C@@](C)(C(=O)O)C5CC[C@]43C)[C@@H]2C1 (some centres not stated),,,,inactive,inactive [at 9.29 µM],inactive [at 9.29 µM],8.5% [at 19.1 µM],
C=C1CCC2C(C)(C(=O)OC)CCCC2(C)C1CCC1=CCOC1=O (configuration not stated),inactive,inactive,inactive,inactive,,,,
CC(=O)O[C@@H]1[C@@H](O)[C@H](C)O[C@@H](O[C@H]2[C@@H]3C=CO[C@@H](O[C@@H]4O[C@H](CO)[C@@H](O)[C@H](O)[C@H]4OC(C)=O)[C@@H]3[C@@]3(CO)O[C@@H]23)[C@@H]1OC(=O)/C=C/c1ccc(O)cc1,inactive,inactive,inactive,inactive,,,,
C/C(=C\CO)CC/C=C(\C)C(=O)O[C@@H]1O[C@H](CO)[C@@H](O)[C@H](O)[C@H]1O,inactive,inactive,inactive,inactive,,,,
COc1cc(O[C@@H]2O[C@H](CO[C@H]3OC[C@](O)(CO)[C@H]3O)[C@@H](O)[C@H](O)[C@H]2O)cc(OC)c1O,inactive,inactive,inactive,inactive,,,,
CC1(C)[C@@H]2CC=C(CO[C@@H]3O[C@H](CO[C@@H]4OC[C@H](O)[C@H](O)[C@H]4O)[C@@H](O)[C@H](O)[C@H]3O)[C@H]1C2,inactive,inactive,inactive,inactive,,,,
COc1cc2nc(=NC(=O)c3cccnc3)n3c(c2cc1OC)NCC3,inactive,inactive,inactive,inactive,,,,
CCC(C)(C)C1CCc2c(sc(NC(=O)c3ccc(Br)cc3)c2C#N)C1 (configuration not stated),inactive,inactive,inactive,inactive,,,,
O=C(C[C@@H]1C(C(=O)O)=CO[C@@H](O[C@@H]2O[C@H](CO)[C@@H](O)[C@H](O)[C@H]2O)/C1=C\CO)OCCc1ccc(O)cc1,inactive,inactive,inactive,inactive,,,,
C[C@@H]1O[C@@H](O[C@@H]2[C@@H](O)[C@H](O[C@H]3[C@H](O[C@H]4CC[C@@]5(C)C(CC[C@]6(C)C5CC=C5[C@@H]7CC(C)(C)CC[C@]7(C(=O)O[C@@H]7O[C@H](CO)[C@@H](O)[C@H](O)[C@H]7O)CC[C@]56C)C4(C)C)O[C@H](C(=O)O)[C@@H](O)[C@@H]3O)OC[C@H]2O)[C@H](O)[C@H](O)[C@H]1O (some centres not stated),,,inactive,inactive,inactive [at 9.29 µM],,,6.37% [at 9.29 µM]
Cc1onc(-c2c(Cl)cccc2Cl)c1CC(=O)NCc1ccc(OCC(F)(F)F)nc1,inactive,inactive,inactive,inactive,,,,
CN1CCN(C2=Nc3ccccc3Nc3ccc(O)cc32)CC1,inactive,inactive,inactive,inactive,,,,
CC(O)C1NC(=O)C2CCCN2C1=O (configuration not stated),inactive,inactive,inactive,inactive,,,,
COC(=O)C1=CO[C@@H](O[C@@H]2O[C@H](CO)[C@@H](O)[C@H](O)[C@H]2O)[C@H]2[C@@H]1[C@H](O)C[C@]2(C)O,inactive,inactive,inactive,inactive,,,,
Cc1occc(=O)c1O[C@@H]1O[C@H](CO[C@@H]2OC[C@](O)(CO)[C@H]2O)[C@@H](O)[C@H](O)[C@H]1O,inactive,inactive,inactive,inactive,,,,
O=C(O)/C=C/c1ccc(O[C@@H]2O[C@H](CO)[C@@H](O)[C@H](O)[C@H]2O)cc1,inactive,inactive,inactive,inactive,,,,
H-DPPDPDRFYGMM-NH2,inactive,inactive,inactive,inactive,,,,
COC(=O)C1=CO[C@@H](O[C@@H]2O[C@H](CO)[C@@H](O)[C@H](O)[C@H]2O)[C@@H]2[C@@H](CO)[C@@H](O)C(O)[C@H]12 (some centres not stated),inactive,inactive,inactive,inactive,,,,
CCC(C)/C=C(C)/C=C/C1=CC2=C(Cl)C(=O)C(C)(O)C(=O)C2(O)C(OC)O1 (configuration not stated),inactive,inactive,15.8 µM (active),10 µM (active),,,,
Nc1ncnc2c1C(=O)N(c1ccc(C3CCC(CC(=O)O)CC3)cc1)CCO2 (configuration not stated),inactive,inactive,inactive,inactive,,,,

Molecule,Potency [1],Potency [2],Potency [3],Potency [4],outcome [1],outcome [2],"activity change, negative = inhibition [3]","activity change, negative = cytotoxicity [2]"
CC(=O)O[C@@H]1CC2C(C)(C)C(=O)C=C[C@]2(C)C2CC[C@]3(C)C(=CC(=O)[C@@H]3c3ccoc3)[C@@]21C (some centres not stated),inactive,inactive,inactive,inactive,,,,
CC1(C)OC(=O)CC(O)C2(C)C1CC(=O)C1(C)C2C(O)CC2(C)C(c3ccoc3)OC(=O)C3OC321 (configuration not stated),inactive,inactive,inactive,inactive,,,,
CC1=C2CC(C)(C)CC2C(O)C2=C(C1)C(=O)OC2O (configuration not stated),inactive,inactive,inactive,inactive,,,,
NC(N)=NCCC[C@H](NC(=O)c1sccc1NS(=O)(=O)c1cccc2nsnc12)C(=O)O,inactive,inactive,inactive,inactive,,,,
O=C(NCCN1CCCC1)c1cc(-c2ccc(CN3CCOCC3)cc2)nc2ccc(F)cc12,inactive,inactive,inactive,inactive,,,,
C=C[C@H]1[C@H](O[C@@H]2O[C@H](CO)[C@@H](O)[C@H](O)[C@H]2O)OC=C2C(=O)N3Cc4c([nH]c5ccccc5c4=O)[C@@H]3C[C@H]21,inactive,inactive,inactive,inactive,,,,
COc1ccnc2[nH]cc(C(=O)C(=O)N3CCN(C(=O)c4ccccc4)CC3C)c12 (configuration not stated),inactive,inactive,inactive,inactive,,,,
CC(C)=CCC/C(C)=C/CO[C@@H]1O[C@H](CO[C@@H]2OC[C@](O)(CO)[C@H]2O)[C@@H](O)[C@H](O)[C@H]1O,inactive,inactive,inactive,inactive,,,,
Cc1occc(=O)c1O[C@@H]1O[C@H](CO)[C@@H](O)[C@H](O)[C@H]1O,inactive,inactive,inactive,inactive,,,,
C[C@@H]1O[C@@H](O[C@H]2[C@H](O)[C@@H](O)[C@H](OC[C@H]3O[C@@H](OC(=O)[C@]45CCC(C)(C)C[C@H]4C4=CCC6[C@@]7(C)C[C@@H](O)[C@H](O)[C@@](C)(CO)C7[C@H](O)C[C@@]6(C)[C@]4(C)CC5)[C@H](O)[C@@H](O)[C@@H]3O)O[C@@H]2CO)[C@H](O)[C@H](O)[C@H]1O (some centres not stated),,,inactive,inactive,inactive [at 9.29 µM],inactive [at 9.29 µM],,
CCOc1ncc(S(=O)(=O)N2CCN(CC)CC2)cc1-c1nc2c(CC)n(CCOC)nc2c(=O)[nH]1,inactive,inactive,inactive,inactive,,,,
O=C(/C=C/c1ccc(O)cc1)OC[C@H]1O[C@@H](O/C(=C\c2ccccc2)C(=O)O)[C@H](O)[C@@H](O)[C@@H]1O,inactive,inactive,inactive,inactive,,,,
CC12CC(O)C(O)C=C1c1cc(O)cc(O)c1C(=O)O2 (configuration not stated),inactive,inactive,inactive,inactive,,,,
COc1cc(O)cc2c1C(=O)OC(C)CCCCCCC2 (configuration not stated),inactive,inactive,20 µM (active),14.1 µM (active),,,,
CC1(C)Oc2ncnc(N)c2N=C1c1ccc(C2CCC(CC(=O)O)CC2)cc1 (configuration not stated),inactive,inactive,inactive,inactive,,,,
Cc1cc(CO)c(O)c(C(=O)CC2CC(=O)NC(=O)C2)c1,inactive,inactive,inactive,inactive,,,,
CC1(C)C[C@@H]2[C@H](C1)[C@@]1(C)C[C@]13C(O)OC[C@]3(O)[C@H]2O (some centres not stated),inactive,inactive,inactive,inactive,,,,
CCCN(CCN1CCN(c2ccccc2OC)CC1)C1CCc2ncsc2C1 (configuration not stated),inactive,inactive,inactive,inactive,,,,
C=C1CC2C3(C)C(O)CC(=O)C(C)(C)C3C(O)C(OC(C)=O)C2(C)C2C(=O)OC(C)(C(=O)OC)C(=O)C12C (configuration not stated),inactive,inactive,inactive,inactive,,,,
Cc1cc(C(=O)N2Cc3cnn(C)c3Nc3ccccc32)ccc1CNC(=O)N1CCN(Cc2cc(O)cc(O)c2)CC1,inactive,inactive,inactive,inactive,,,,
CSC(=O)OCC1=C[C@@H]2OC(=O)C3=CO[C@@H](O[C@@H]4O[C@H](CO)[C@@H](O)[C@H](O)[C@H]4O)[C@H]1[C@@H]32,inactive,inactive,inactive,inactive,,,,
CC1(C)CC[C@]2(C(=O)O)CC[C@]3(C)C(=CCC4[C@@]5(C)C[C@@H](O)[C@H](O)[C@@](C)(CO)C5[C@H](O)C[C@]43C)[C@@H]2C1 (some centres not stated),inactive,inactive,inactive,inactive,,,,
CC(=O)O[C@H]1C[C@@H](O)C(C)(C)C2C[C@@H](OC(C)=O)[C@@]3(C)C4=CCC(C(CO)CC(O)C5OC5(C)C)[C@]4(C)CCC3[C@]21C (some centres not stated),inactive,inactive,inactive,inactive,,,,
NC[C@@H]1O[C@@H](O[C@@H]2[C@@H](O[C@@H]3O[C@H](CO)[C@@H](O)[C@H]3O)[C@H](O)[C@@H](N)C[C@H]2N)[C@@H](N)[C@H](O)[C@H]1O,,,,inactive,inactive [at 9.29 µM],inactive [at 9.29 µM],6.33% [at 19.1 µM],

# From PubChem BioAssay (NCATS)
